# Results from PubChem BioAssay (NCI).
# Values joined by “and” are separate entries in the source; they are usually repeats but may differ in a detail not shown here. Identical values can stand only once. Compounds without any hit were thinned out: in the full panel of roughly 79,000, 15% have a hit. Some compounds were tested as several samples or in several runs, with calls that do not always agree. Active and inactive are the calls of the source. Rule as the data show it: active = growth inhibition above about 70%; inactive = the rest.
# What was measured:
# [1] = NCI Yeast Anticancer Drug Screen. Data for the mec2-1 strain (AID 157); settings: S. cerevisiae mec2-1 strain, stronger effect = higher value
# In short: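 Each compound was tested on mec2-1 yeast, a strain altered in DNA damage repair or cell cycle control. Growth inhibition is reported relative to vehicle.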
# [2] = NCI Yeast Anticancer Drug Screen. Data for the rad14 strain (AID 159);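 also: 0% = growth of vehicle-treated control cultures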; settings: S. cerevisiae rad14 strain growth inhibition, stronger effect = higher value
# In short: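 DNA repair-defective yeast, compound-exposed; % growth inhibition derived by comparison with vehicle-treated controls.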
# [3] = NCI Yeast Anticancer Drug Screen. Data for the sgs1 mgt1 strain (AID 161);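 also: 0% = growth of cultures given vehicle only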; settings: S. cerevisiae sgs1 mgt1 strain, stronger effect = higher value
# In short: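 Read-out: growth inhibition vs vehicle controls. Cells: mutant yeast strain deficient in DNA damage repair.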
# [4] = NCI Yeast Anticancer Drug Screen. Data for the CLN2oe strain (AID 163);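 also: 0% = growth of vehicle-only control cultures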; settings: S. cerevisiae CLN2oe strain, stronger effect = higher value
# In short: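 First, the altered yeast strain was treated with each compound; second, its growth was measured; finally, inhibition was derived by comparison with vehicle controls.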
# [5] = NCI Yeast Anticancer Drug Screen. Data for the cln2 rad14 strain (AID 165);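 also: 0% = growth equal to vehicle treated cultures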; settings: S. cerevisiae cln2 rad14 strain, stronger effect = higher value
# In short: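 Test compounds were added to cln2 rad14 yeast cultures; inhibition of growth was then determined by comparison with vehicle treatment.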
# [6] = NCI Yeast Anticancer Drug Screen. Data for the bub3 strain (AID 167); settings: S. cerevisiae bub3 mutant strain, stronger effect = higher value
# In short: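 In this screen, a yeast mutant lacking normal mitotic checkpoint function is challenged with compound. Relative growth versus vehicle gives the inhibition value.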
# [7] = NCI Yeast Anticancer Drug Screen. Data for the wt2 strain (AID 169);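 also: 0% = growth of vehicle-treated yeast cultures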; settings: S. cerevisiae wt2 strain growth inhibition, stronger effect = higher value
# In short: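 The panel's yeast strains carry defined changes in DNA repair or cell cycle genes. Each strain is grown with compound, and growth loss is scored relative to vehicle.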
# [8] = NCI Yeast Anticancer Drug Screen. Data for the mlh1 strain (AID 171);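 also: 0% = growth of vehicle-treated control cultures of the same strain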; settings: S. cerevisiae mlh1 strain growth inhibition, stronger effect = higher value
# In short: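 Inhibition values reflect reduced yeast growth in the presence of compound, referenced to vehicle controls, using a strain chosen for its alteration in DNA repair or cell cycle control.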
# [9] = NCI Yeast Anticancer Drug Screen. Data for the sgs1 strain (AID 173);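 also: 0% = growth of vehicle-only control cultures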; settings: S. cerevisiae sgs1 mutant, stronger effect = higher value
# In short: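 Vehicle-treated cultures served as reference for growth inhibition of a yeast strain altered in DNA damage repair or cell cycle control after compound exposure.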
# [10] = NCI Yeast Anticancer Drug Screen. Data for the mlh1 rad18 strain (AID 175); settings: S. cerevisiae mlh1 rad18 strain growth inhibition, stronger effect = higher value
# In short: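 Inhibition values reflect reduced growth of mutant yeast versus vehicle-treated controls following compound exposure; the mutations affect DNA damage repair.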
# [11] = NCI Yeast Anticancer Drug Screen. Data for the rad18 strain (AID 177); settings: S. cerevisiae rad18 mutant growth inhibition, stronger effect = higher value
# In short: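 Steps: expose repair-mutant yeast to compound; measure growth; express as inhibition relative to vehicle control.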
# [12] = NCI Yeast Anticancer Drug Screen. Data for the wt1 strain (AID 149);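 also: 0% = growth of vehicle-treated wt1 cultures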; settings: S. cerevisiae wt1 strain (SPY 50644) growth inhibition, stronger effect = higher value
# In short: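 wt1 strain grown with compound or vehicle; inhibition taken from the growth difference.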
# [13] = NCI Yeast Anticancer Drug Screen. Data for the rad50EPP+ strain (AID 151);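 also: 0% = growth of vehicle-treated control cultures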; settings: S. cerevisiae rad50 mutant strain, stronger effect = higher value
# In short: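 Genetically defined yeast (rad50EPP+, DNA damage repair alteration) is grown with compound, and inhibition of growth is expressed relative to vehicle-treated controls.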
# [14] = NCI Yeast Anticancer Drug Screen. Data for the mgt1 strain (AID 153); settings: S. cerevisiae mgt1 mutant growth inhibition, stronger effect = higher value
# In short: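 In the mgt1 strain, test compounds were added and growth inhibition was determined relative to vehicle-treated controls.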
# [15] = NCI Yeast Anticancer Drug Screen. Data for the rad50 strain (AID 155);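 also: 0% = growth of vehicle-only cultures of the same strain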; settings: S. cerevisiae rad50 strain growth inhibition, stronger effect = higher value
# In short: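 DNA repair mutant yeast, compound exposure, growth read-out; inhibition is taken relative to vehicle.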
# [16] = at 5.0 µM (retest, dose inferred, filed as 0.5)
# [17] = at 50.0 µM (retest, dose inferred, filed as 5.0)
smiles,measurement,setting,value
BrCC[N+]12CC[N+](CCBr)(CC1)C2,growth inhibition,[1]; at 100.0 µM,95% (active)
same,growth inhibition,[2]; at 1.2 µM,-13% (inactive)
same,growth inhibition,[2]; at 3.7 µM,-16% (inactive)
same,growth inhibition,[2]; at 11.0 µM,56% (inactive)
same,growth inhibition,[2]; at 33.0 µM,93% (active)
same,growth inhibition,[2]; at 100.0 µM,94% (active)
same,growth inhibition,[3]; [16],46% (inactive) and -15% (inactive)
same,growth inhibition,[3]; [17],90% (active) and 93% (active)
same,growth inhibition,[3]; at 50.0 µM,89.2% (active)
same,growth inhibition,[4]; at 1.2 µM,1% (inactive)
same,growth inhibition,[4]; at 3.7 µM,-9% (inactive)
same,growth inhibition,[4]; at 11.0 µM,2% (inactive)
same,growth inhibition,[4]; at 33.0 µM,78% (active)
same,growth inhibition,[4]; at 100.0 µM,89% (active)
same,growth inhibition,[5]; [16],35% (inactive) and 23% (inactive)
same,growth inhibition,[5]; [17],92% (active) and 65% (inactive)
same,growth inhibition,[5]; at 50.0 µM,84.9% (active) and 85.5% (active)
same,growth inhibition,[6]; at 1.2 µM,-5% (inactive)
same,growth inhibition,[6]; at 3.7 µM,-1% (inactive)
same,growth inhibition,[6]; [16],34% (inactive) and -12% (inactive)
same,growth inhibition,[6]; at 11.0 µM,36% (inactive)
same,growth inhibition,[6]; at 33.0 µM,89% (active)
same,growth inhibition,[6]; [17],92% (active) and 95% (active)
same,growth inhibition,[6]; at 50.0 µM,86.7% (active) and 87% (active)
same,growth inhibition,[6]; at 100.0 µM,95% (active)
same,growth inhibition,[7]; at 1.2 µM,-33% (inactive)
same,growth inhibition,[7]; at 3.7 µM,-18% (inactive)
same,growth inhibition,[7]; at 11.0 µM,4% (inactive)
same,growth inhibition,[7]; at 33.0 µM,86% (active)
same,growth inhibition,[7]; at 100.0 µM,95% (active)
same,growth inhibition,[8]; at 1.2 µM,12% (inactive)
same,growth inhibition,[8]; at 3.7 µM,-2% (inactive)
same,growth inhibition,[8]; at 11.0 µM,42% (inactive)
same,growth inhibition,[8]; at 33.0 µM,88% (active)
same,growth inhibition,[8]; at 100.0 µM,96% (active)
same,growth inhibition,[9]; at 1.2 µM,-17% (inactive)
same,growth inhibition,[9]; at 3.7 µM,15% (inactive)
same,growth inhibition,[9]; at 11.0 µM,5% (inactive)
same,growth inhibition,[9]; at 33.0 µM,77% (active)
same,growth inhibition,[9]; at 100.0 µM,89% (active)
same,growth inhibition,[10]; [16],64% (inactive) and 42% (inactive)
same,growth inhibition,[10]; [17],95% (active) and 90% (active)
same,growth inhibition,[10]; at 50.0 µM,90.6% (active) and 86.9% (active)
same,growth inhibition,[11]; at 1.2 µM,10% (inactive)
same,growth inhibition,[11]; at 3.7 µM,25% (inactive)
same,growth inhibition,[11]; at 11.0 µM,53% (inactive)
same,growth inhibition,[11]; at 33.0 µM,89% (active)
same,growth inhibition,[11]; at 100.0 µM,95% (active)
CCN(CCCl)CCCCNc1c2ccccc2nc2ccc(OC)cc12,growth inhibition,[12]; at 1.2 µM,3% (inactive)
same,growth inhibition,[12]; at 3.7 µM,8% (inactive)
same,growth inhibition,[12]; at 11.0 µM,32% (inactive)
same,growth inhibition,[12]; at 33.0 µM,74% (active)
same,growth inhibition,[12]; at 100.0 µM,95% (active)
same,growth inhibition,[13]; at 1.2 µM,18% (inactive)
same,growth inhibition,[13]; at 3.7 µM,39% (inactive)
same,growth inhibition,[13]; at 11.0 µM,63% (inactive)
same,growth inhibition,[13]; at 33.0 µM,77% (active)
same,growth inhibition,[13]; at 100.0 µM,90% (active)
same,growth inhibition,[14]; at 1.2 µM,9% (inactive)
same,growth inhibition,[14]; at 3.7 µM,14% (inactive)
same,growth inhibition,[14]; at 11.0 µM,42% (inactive)
same,growth inhibition,[14]; at 33.0 µM,86% (active)
same,growth inhibition,[14]; at 100.0 µM,97% (active)
same,growth inhibition,[15]; at 1.2 µM,38% (inactive)
same,growth inhibition,[15]; at 3.7 µM,64% (inactive)
same,growth inhibition,[15]; [16],46% (inactive)
same,growth inhibition,[15]; at 11.0 µM,84% (active)
same,growth inhibition,[15]; at 33.0 µM,91% (active)
same,growth inhibition,[15]; [17],46% (inactive)
same,growth inhibition,[15]; at 50.0 µM,85.8% (active)
same,growth inhibition,[15]; at 100.0 µM,95% (active)
same,growth inhibition,[1]; at 1.2 µM,9% (inactive)
same,growth inhibition,[1]; at 3.7 µM,18% (inactive)
same,growth inhibition,[1]; [16],26% (inactive)
same,growth inhibition,[1]; at 11.0 µM,48% (inactive)
same,growth inhibition,[1]; at 33.0 µM,94% (active)
same,growth inhibition,[1]; [17],26% (inactive)
same,growth inhibition,[1]; at 50.0 µM,74.2% (active)
same,growth inhibition,[1]; at 100.0 µM,97% (active)
same,growth inhibition,[2]; at 1.2 µM,4% (inactive)
same,growth inhibition,[2]; at 3.7 µM,17% (inactive)
same,growth inhibition,[2]; at 11.0 µM,80% (active)
same,growth inhibition,[2]; at 33.0 µM,95% (active)
same,growth inhibition,[2]; at 100.0 µM,98% (active)
same,growth inhibition,[3]; [16],60% (inactive)
same,growth inhibition,[3]; [17],60% (inactive)
same,growth inhibition,[3]; at 50.0 µM,72.1% (active)
same,growth inhibition,[4]; at 1.2 µM,8% (inactive)
same,growth inhibition,[4]; at 3.7 µM,33% (inactive)
same,growth inhibition,[4]; at 11.0 µM,57% (inactive)
same,growth inhibition,[4]; at 33.0 µM,78% (active)
same,growth inhibition,[4]; at 100.0 µM,95% (active)
same,growth inhibition,[5]; [16],24% (inactive)
same,growth inhibition,[5]; [17],24% (inactive)
same,growth inhibition,[5]; at 50.0 µM,77.9% (active)
same,growth inhibition,[6]; at 1.2 µM,-21% (inactive)
same,growth inhibition,[6]; at 3.7 µM,-14% (inactive)
same,growth inhibition,[6]; [16],-15% (inactive)
same,growth inhibition,[6]; at 11.0 µM,38% (inactive)
same,growth inhibition,[6]; at 33.0 µM,82% (active)
same,growth inhibition,[6]; [17],-15% (inactive)
same,growth inhibition,[6]; at 50.0 µM,60.9% (inactive)
same,growth inhibition,[6]; at 100.0 µM,94% (active)
same,growth inhibition,[7]; at 1.2 µM,4% (inactive)
same,growth inhibition,[7]; at 3.7 µM,13% (inactive)
same,growth inhibition,[7]; at 11.0 µM,38% (inactive)
same,growth inhibition,[7]; at 33.0 µM,82% (active)
same,growth inhibition,[7]; at 100.0 µM,95% (active)
same,growth inhibition,[9]; at 1.2 µM,46% (inactive)
same,growth inhibition,[9]; at 3.7 µM,69% (inactive)
same,growth inhibition,[9]; at 11.0 µM,82% (active)
same,growth inhibition,[9]; at 33.0 µM,90% (active)
same,growth inhibition,[9]; at 100.0 µM,96% (active)
same,growth inhibition,[10]; [16],18% (inactive)
same,growth inhibition,[10]; [17],18% (inactive)
same,growth inhibition,[10]; at 50.0 µM,69.5% (inactive)
